Screens deposited in PubChem BioAssay by National Center for Advancing Translational Sciences (NCATS).
NS1 function inh = influenza NS1 inhibition; Potency, µM (top dose mostly 46.1 µM), for the others: at the top dose activity, positive = more growth; actives 0.4% (n = 270,000); calls by dose curve; note: potency is the fitted concentration of half-maximal effect; actives are rising curves; nearly all actives have a fitted effect of over 50% in size
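OD600 was taken as the measure of yeast growth restored by compound in an NS1-expressing S. cerevisiae strain. Cells had been washed out of glucose medium and diluted 1:100 into galactose -URA medium, pH 6.0.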
Shiga inhibitor = inhibitors of Shiga toxin in Vero cells; Vero cells, Shiga toxin protein synthesis inhibition reporter; inhibition, % at 38.7 µM; actives 9.2% (n = 290,000); in the data active = inhibition mostly above about 28%, no sharp cut-off; inactive = mostly below about 43%; note: 0% is about no effect
Pf growth 48h = inhibits P. falciparum growth in the first generation, 48 h; Potency, µM (doses to about 28.7 µM), inactives show at the highest dose activity change, negative = inhibition, usual class: inhibitors; actives 5.9% (n = 310,000); AID 504832; P. falciparum luciferase growth in erythrocytes, 48 h; note: potency is the fitted concentration of half-maximal effect; % is set by controls: 0 for no effect and ±100 for the full control effect
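Parasite viability was followed by luminescence of a genomically integrated firefly luciferase. Cultures held 0.1% parasitemia at 2% hematocrit (final), incubated under 5% CO2 at 37 C.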
CHX counter = counter-screen for Shiga toxin inhibitors: cycloheximide protein synthesis inhibition; cell reporter, cycloheximide protein synthesis inhibition counterscreen; actives 12% (n = 300,000); AID 2314; max response, %; in the data active = max response mostly above about 13%, no sharp cut-off; inactive = mostly below about 14%; note: read at 38.3 µM for the half of the compounds with a filed dose; 0% is about no effect
Pf growth 96h = P. falciparum growth inhibition at 96 hour, primary screen for plastid delayed-death inhibitors. actives 6.9% (n = 320,000). P. falciparum luciferase reporter growth, 96 h. AID 504834. Potency, µM (titrated, usually from 28.7 µM), for inactives: top-dose activity change, negative = inhibition, usual class: inhibitors; note: potency is the fitted concentration of half-maximal effect; % is set by controls: 0 for no effect and ±100 for the full control effect
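Delayed-death screen, second-generation endpoint: infected erythrocytes, 2% hematocrit, 0.05% parasitemia final; 96 hours at 37 C, 5% CO2; luciferase detection reagent; luminescence decrease equals reduced growth.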
* = called active by the depositor; ? = inconclusive; nt = no result shown. In the library only some 21% were active in any assay of this set; here they are far more common. Unless noted, calls come from the whole dose curve; as a rule, active = well fitted inhibition curve with a large enough effect; inconclusive = small, poorly fitted or top-dose-only effect, or another doubt; inactive = no such curve, though single readings can be large or run the other way.

SMILES | NS1 function inh | Shiga inhibitor | Pf growth 48h | CHX counter | Pf growth 96h
COC(=O)Nc1nnc(-c2ccccc2OC)s1 | -8% | 74* | 124% | 38* | 162%
COCCNC(=O)c1nc2ccccc2s1 | 0% | 44* | 45% | 24 | 15%
O=C(CCc1nc2ccccc2[nH]1)Nc1ccccc1 | -7% | 2 | 3% | 17 | -18%
COc1cc(OC)c(C2CC(=O)N3CN(c4ccccc4)CSC3=C2C#N)cc1OC (configuration not stated) | -85% | 3 | 37% | -3 | ?
NNC(=O)CN1C(c2ccc(Br)cc2)=Nc2ccc(Br)cc2C1c1ccccc1 (configuration not stated) | 22% | -10 | 10µM* | -2 | ?
CC1(C)Cc2c(sc3ncnc(NN)c23)CO1 | -3% | 8 | -11% | -1 | 27%
CCOC(=O)/C(C#N)=C/c1c(OCC)n(CC)c2ccccc12 | -12% | -15 | ? | -2 | 31%
Cc1c(C(=O)Nc2ccc(F)cc2)oc2ccc(S(=O)(=O)N3CCC4(CC3)OCCO4)cc12 | ? | 24 | 9.3µM* | -1 | ?
Cc1ccccc1CSCC(=O)NCc1ccco1 | -6% | 36* | 11% | 21 | 26%
COc1cc(/C=C(\C#N)C(=O)Nc2ccccn2)ccc1O | 0% | 52* | 13% | 19* | 8%
CCOC(=O)CN1C(c2ccccc2O)Nc2ccc(Br)cc2C1c1ccccc1 (configuration not stated) | -1% | 17 | -18% | 9 | ?
Cn1c(-c2ccc3ccccc3n2)[n+](C)c2ccccc21 | 0% | 72* | ? | 53* | 0.93µM*
CNC(=O)c1c(NC(=O)c2ccc(N3C(=O)CCC3=O)cc2)sc2c1CCCC2 | -3% | -2 | 8% | -1 | ?
Cc1cccc(OCC(=O)Nc2cc(C)ccc2O)c1 | -61% | 30* | 12µM* | 21* | ?
Cc1ccc(C(=O)O)cc1-n1c(=O)n(Cc2ccccc2)c(=O)c2[nH]cnc21 | -3% | -7 | -4% | 1 | -8%
CC(C)(C)N1C(=O)[C@H]2[C@@H](c3ccc(Br)cc3)N3C(=O)N(c4ccc(Br)cc4)C(=O)[C@@]3(Cc3ccccc3)[C@H]2C1=O | ? | 29 | ? | 10 | ?
COc1ccc(NC2c3ccccc3C(=O)N2c2ccccn2)cc1 (configuration not stated) | -1% | 45* | ? | 20* | 12µM*
COc1ccccc1CN(Cc1cc2c(C)ccc(C)c2[nH]c1=O)Cc1nnnn1Cc1ccco1 | 8% | -10 | 4.7µM* | 1 | nt
CCCc1cc2c(cc1NC(=O)c1ccc(Br)cc1)OCO2 | -8% | -3 | 10% | -1 | 29%
Cc1[nH]n(-c2ccccc2)c(=O)c1N=Nc1ccccc1C(=O)O | ? | -5 | 7% | 7 | ?
CCC(c1nnnn1C(C)(C)CC)N(CCCO)Cc1cc2cc(C)cc(C)c2[nH]c1=O (configuration not stated) | -71% | -11 | 8.3µM* | -2 | 10µM*
Cc1cc(C(=O)CSc2nnc(C3CC3)n2C2CC2)c(C)n1C(C)C | nt | nt | ? | nt | -22%
Cn1nnnc1SCc1nc2ccccc2s1 | -4% | 94* | 71% | 38* | -16%
COc1ccccc1Cn1c(=O)c2ccccc2n2c(Sc3ncnc4sccc34)nnc12 | -51% | -16 | ? | -1 | 17%
O=C(N/N=C/C=C/c1ccco1)c1cccc([N+](=O)[O-])c1 | 6% | 8 | 9% | -2 | ?
SMILES | NS1 function inh | Shiga inhibitor | Pf growth 48h | CHX counter | Pf growth 96h
O=c1[nH]cnc2sc3c(c12)CCC3 | -4% | 8 | 8% | 1 | 9%
Cc1ccc(NC(=O)COc2ccc3c(c2)OCO3)c(C)c1 | nt | nt | 125% | nt | 107%
CC(C(=O)N1CCc2ccccc21)N1CCN(c2cccc(C(F)(F)F)c2)CC1 (configuration not stated) | -27% | -3 | ? | -2 | ?
Cc1ccc2nc(SCc3nc4ccccc4c(=O)[nH]3)[nH]c2c1 | nt | 69* | 35% | 27* | ?
CCOC(=O)c1cnc2ccc(C)cc2c1N(C)Cc1ccccc1 | -12% | 22 | ? | 2 | ?
C/C(=N\Nc1ccc(F)cc1F)c1ccc(N2CCOCC2)cc1 | nt | 16 | 41% | 24* | 76%
